Data: PubChem BioAssay (NCATS)
Activity calls are given as the source filed them. Calls come from the whole dose curve; as a rule, active = well fitted cell-killing curve with a large enough effect; inconclusive = small, poorly fitted or top-dose-only effect, or effect the other way; inactive = flat fitted curve, though single readings scatter.

assay: MultiTox-Fluor Cytotoxicity Assay - LYMP1-003 - Dead Cells (AID 961); details: LYMP1-003 lymphoblastoid cells, dead-cell protease fluorescence; series mostly up to 92.2 µM; cytotoxicity (dead cells): at the top concentration;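 note: 0% = DMSO and 100% = tetraoctylammonium bromide; nearly all actives have a fitted effect of over 70% in size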
Source text: NIH Chemical Genomics Center [NCGC]
NIH Molecular Libraries Screening Centers Network [MLSCN]
National Institutes of Environmental Health Sciences [NIEHS]
National Toxicology Program [NTP]
We have developed a 1536-well cell-based assay for quantitative high throughput screening (qHTS) against a number of cell lines to determine in vitro cytotoxicity of small molecules. This particular assay uses a human lymphoblastoid cell line (LYMP1-003) purchased from Coriell Institute.
NCGC Assay Protocol Summary:
The MultiTox-Fluor Cytotoxicity Assay (Promega) is a homogeneous method to simultaneously measure the relative number of live and dead cells in culture by detecting changes in cell membrane integrity. There are two fluorogenic peptide substrates in the assay reagent. Viable cells are determined when the cell-permeant substrate (GF-AFC) enters the cell and is cleaved by protease from live cells resulting in liberated fluorophore. This live-cell protease activity restricted to viable cells is proportional to cell number. The dead cells are determined by using fluorogenic cell-impermeant peptide substrate (bis-AAF-R110) which cleaved by dead cell proteases leaking from damaged cell membrane.
Using the MultiTox-Fluor Cytotoxicity Assay, the relative number of dead cells was measured in the lymphoblastoid cell line with complete culture medium following compound treatment for 16 hours. The assay was performed in opaque black Kalypsys 1536-well plates. In the screen, tetraoctylammonium bromide was used as positive control. Library compounds were measured for their ability to cause acute toxicity in the cell line, as reflected by an increase in dead cell protease activity, in a concentration-dependent manner. Data were normalized to the controls for basal activity (DMSO only) and 100% stimulation (15 uM tetraoctylammonium bromide). AC50 values were determined from concentration-response data modeled with the standard Hill equation.
qHTS protocol for MultiTox-Fluor Cytotoxicity assay
[Step] [Parameter] [Value] [Description]
1. Reagent; 5 uL; 2500 lymphoblastoid cells/well
2. Time; 5 hr; 37 C incubation
4. Controls; 23 nL; Tetraoctylammonium bromide 6.4pM to 92 uM
5. Time; 16 hr; 37 C incubation
6. Reagent; 5 uL; MuliTox-Fluor Assay reagent
7. Time; 60 min; Room Temperature
8. Detection; dead-cell fluorescence (Ex/Em=485/520); EnVision plate reader
Keywords: cytotoxicity, lymphoblastoid cell line, fluorescence, NTPHTS, NTPHTS_NCGC, NIEHS, EPA, DSSTox, MLSMR, MLSCN, NIH Roadmap, qHTS, NCGC

Structure (SMILES) | cytotoxicity (dead cells)
CC(=C/C=C/C(C)=C/C=C/C=C(C)/C=C/C=C(C)/C=C/C(=O)O)/C=C/C(=O)O | -8.95% (inactive)
Nc1cccc(C(F)(F)F)c1 | -10.4% (inactive)
CC1(N)CCC(C(C)(C)N)CC1 (stereo not given) | -0.328% (inactive)
S=C([S-])NCCNC(=S)[S-].[Zn+2] | -22.7% (inactive)
O=[N+]([O-])c1cccc(C(F)(F)F)c1 | -10.3% (inactive)
Nc1c(Cl)cc(Cl)cc1Cl | -9.47% (inactive)
CO[Si](CCCNCCC[Si](OC)(OC)OC)(OC)OC | -6.28% (inactive)
Oc1cccc(Nc2ccccc2)c1 | -3.1% (inactive)
CC(C)=CCl | -12% (inactive)
CC(C)(O)CCC(C)(C)O | -2.68% (inactive)
CCC(C)=O | 2.76% (inactive)
C[C@@H]1O[C@@H](O[C@@H]2[C@@H](O)[C@H](OCCc3ccc(O)c(O)c3)O[C@H](CO[C@@H]3O[C@H](CO)[C@@H](O)[C@H](O)[C@H]3O)[C@H]2OC(=O)/C=C/c2ccc(O)c(O)c2)[C@H](O)[C@H](O)[C@H]1O | -24.7% (inactive)
CCCCCCCCN | -4.06% (inactive)
O=Cc1c(Cl)cccc1Cl | -4.33% (inactive)
CCCCCCC=O | -7.38% (inactive)
Cc1c(N)cccc1[N+](=O)[O-] | 6.04% (inactive)
C=C(C)C(=O)OCC(C)O (stereo not given) | -5.1% (inactive)
CCCCC(CC)CNCC(CC)CCCC (stereo not given) | -7.45% (inactive)
Cc1nc2ccc(Cl)cc2[nH]1 | -5.96% (inactive)
CC(C)(C)OC=O | -10.7% (inactive)

Structure (SMILES) | cytotoxicity (dead cells)
O=[N+]([O-])c1c(Cl)cc(Cl)cc1Cl | -8.77% (inactive)
CCc1ccccc1 | 6.35% (inactive)
Oc1c(Cl)ccc(Cl)c1Cl | -4.95% (inactive)
Nc1ccc([N+](=O)[O-])c(N)c1 | 6.35% (inactive)
COC(=O)CC#N | -5.14% (inactive)
CCC1CO1 (stereo not given) | -8.6% (inactive)
C=C(C)C(=O)OC | 3.18% (inactive)
Nc1cccc([N+](=O)[O-])c1 | -2% (inactive)
CCC(C)(C)C(=O)O | 0.197% (inactive)
C=C(C)C(=O)OCCCCCC | -3.79% (inactive)
Nc1cccc(N)c1 | -6.18% (inactive)
O=C(O)c1ccccc1C(=O)O | -4.14% (inactive)
O=C(O)c1ccccc1[N+](=O)[O-] | -10.7% (inactive)
Cc1cccc2sc(N)nc12 | -0.376% (inactive)
CC=O | -5.35% (inactive)
Nc1ccc(Cl)cc1[N+](=O)[O-] | -10.9% (inactive)
Clc1cc(Cl)cc(Cl)c1 | -5.68% (inactive)
O=C1OC(=O)c2cc([N+](=O)[O-])ccc21 | 0.0608% (inactive)
Cc1ccc(Cl)cc1 | -0.0615% (inactive)
O=C1NC(=O)c2cc([N+](=O)[O-])ccc21 | -9.38% (inactive)
